Experimental findings from PubChem BioAssay (NCATS) are described below.

In experiment [1] the target is Cellular tumor antigen p53 (Homo sapiens) (UniProt P04637). As to the kind of experiment: Primary qHTS for small molecule compounds that upregulate eGFP-tagged delta133p53alpha (in N-terminal) cells. (AID 2060322). Further: nearly all actives have a fitted effect of over 75% in size. Further: potency means the concentration at half of the fitted maximal effect.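 On activation: series mostly up to about 56 µM; 0% = DMSO vehicle and 100% = reference activator.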 The note with it: NCI-H358 eGFP-delta133p53alpha fluorescence, 24 h; activation: stronger effect = higher value. The procedure, abridged:
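NCI-H358 cells pre-induced 24 h with 10 ng/ml doxycycline to express N-terminal eGFP-delta133p53alpha, then dosed 24 h at 37C without doxycycline; fixed, Hoechst-stained, GFP intensity by laser scanning cytometry, normalized to DMSO (0%) and 57.5 uM 5-azacytidine (100%).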
A general note: In qHTS, concentration-response curves come from the screen itself.

In experiment [2] the target is Aldehyde dehydrogenase, mitochondrial (Homo sapiens) (UniProt P05091). As to the kind of experiment: qHTS for Inhibitors of the Aldehyde Dehydrogenase Family (ALDH2) Primary screen (AID 2061308).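 Further: plate controls were vehicle for no effect and reference inhibitor for full effect; nearly all actives have a fitted effect of over 55% in size.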
Experiment [3] concerns the target Retinaldehyde dehydrogenase 3 (Homo sapiens) (UniProt P47895). As to the kind of experiment: qHTS for Inhibitors of the Aldehyde Dehydrogenase Family (ALDH1A3) Primary screen (AID 2061315).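 Further: plate controls were DMSO vehicle for no effect and reference inhibitor for full effect.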
Experiment [4] can be described thus: BET inhibitor-based combinations targeting novel dependencies in MECOM-rearranged (r) AML: MV-4-11 cell line (AID 2202233). Further: nearly all actives have a fitted effect of over 45% in size. Further: potency means the concentration at half of the fitted maximal effect. The procedure, abridged: (§1)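 Activity is given as area under the curve and as Z-AUC, mean-centred within each cell line. It comes from 11-point dose curves normalized to DMSO and empty wells. CellTiter-Glo luminescence was read after 48 hr drug exposure of 500 cells/well.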

The nature of experiment [5]: BET inhibitor-based combinations targeting novel dependencies in MECOM-rearranged (r) AML: UCSD-AML1 cell line (AID 2202235). Further: nearly all actives have a fitted effect of over 40% in size. Further: potency means the concentration at half of the fitted maximal effect. The procedure, abridged:
as §1

Experiment [6] is described as follows: BET inhibitor-based combinations targeting novel dependencies in MECOM-rearranged (r) AML: HNT-34 cell line (AID 2202234). Further: nearly all actives have a fitted effect of over 35% in size. Further: potency means the concentration at half of the fitted maximal effect. The procedure, abridged:
as §1

Experiment [7] in a line: BET inhibitor-based combinations targeting novel dependencies in MECOM-rearranged (r) AML: AML-191 cell line (AID 2202236; further: nearly all actives have a fitted effect of over 35% in size; further: potency means the concentration at half of the fitted maximal effect). The procedure, abridged: (§2)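 Cells were plated at 500 per well and exposed to an 11-point dose series of each drug for 48 hr. Viability was measured by CellTiter-Glo luminescence, normalized to DMSO and empty-well controls, and summarized as AUC and per-cell-line Z-AUC.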

A short description of experiment [8]: BET inhibitor-based combinations targeting novel dependencies in MECOM-rearranged (r) AML: AML-194 cell line (AID 2202237; further: nearly all actives have a fitted effect of over 40% in size; further: potency means the concentration at half of the fitted maximal effect). The procedure, abridged: as §2
For experiment [9], the target named is Retinaldehyde dehydrogenase 3 (Homo sapiens) (UniProt P47895). Description: qHTS for Inhibitors of the Aldehyde Dehydrogenase Family (ALDH1A3) Confirmatory screens (AID 2061311). Further: on the % scale 0 is the no-effect control and ±100 the full control effect; nearly all actives have a fitted effect of over 60% in size.

SMILES strings stand for the structures. Several values for one entry are separate records, joined by “and”; a condition that tells them apart may be missing. Equal values may be shown once. Inconclusive results are not listed. Values without a mark were called inactive. Activity calls are given as the source filed them. The call rests on the fitted dose curve; in most records, active means well fitted curve in the direction sought with a large enough effect; inconclusive means small, poorly fitted or top-dose-only effect, or another doubt; inactive means no such curve, though single readings can be large; an effect the other way counts as inactive or inconclusive.

Chain of Cellular tumor antigen p53 (Homo sapiens) (P04637 whole entry, looked up): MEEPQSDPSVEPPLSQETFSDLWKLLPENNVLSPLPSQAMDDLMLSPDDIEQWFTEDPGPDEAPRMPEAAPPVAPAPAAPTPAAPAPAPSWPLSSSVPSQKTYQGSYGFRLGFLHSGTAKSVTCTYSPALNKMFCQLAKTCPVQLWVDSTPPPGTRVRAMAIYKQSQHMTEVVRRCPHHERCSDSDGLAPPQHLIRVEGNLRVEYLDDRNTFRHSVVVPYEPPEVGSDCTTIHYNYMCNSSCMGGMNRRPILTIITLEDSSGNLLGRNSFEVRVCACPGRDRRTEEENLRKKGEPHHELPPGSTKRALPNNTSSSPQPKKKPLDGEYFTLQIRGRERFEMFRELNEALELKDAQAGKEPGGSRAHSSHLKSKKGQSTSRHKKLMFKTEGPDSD

On to `CC(C)(O)CCc1ccc(OCc2cc(-c3cccc(OC(F)F)c3)c3ncccc3c2)cc1`, for which the activation in experiment [1] is 8.96%. Besides, the Potency entry in [2], in experiment [3] and in [5] was “inactive” throughout. Further, the Potency in experiment [4] is 18.6 µM (active).
In the case of `Nc1ccn([C@@H]2C(F)=C(CO)[C@@H](O)[C@H]2O)c(=O)n1`, in experiment [1], the activation is 0.893% and -30.2%. For the same compound, the Potency result in experiment [2] and in experiment [3] was “inactive” in each case. Moreover, the Potency is 0.235 µM (active) in experiment [4] and 0.662 µM (active) in experiment [5].
Take `COC(=O)/C=C/C(=O)N(O)CCCCNCc1ccc(COC(=O)Nc2cccc3ccccc23)cc1`: the Potency in experiment [1] was 26.9 µM (active); in experiment [6], 5.9 µM (active); in experiment [7], 8.33 µM (active); in [8] it was 8.33 µM (active). Besides, the Potency result in experiment [2] and in [3] was “inactive” each time.
Turning to `CCN1CCN(c2ccc(Nc3cc(N(C)C(=O)Nc4c(Cl)c(OC)cc(OC)c4Cl)ncn3)cc2)CC1`, the activation in experiment [1] is 34.2% and 7.14%. The Potency result in [2] and in experiment [3] was “inactive” each time. The Potency was 13.2 µM (active) in experiment [6] and 26.3 µM (active) in experiment [7].
On to `Cc1ccc(NC(=O)c2ccc(CN3CCNCC3)cc2)cc1Nc1nccc(-c2cccnc2)n1`, for which, in [1], the activation was -16.1%. Moreover, the Potency entry in experiment [2] and in experiment [3] was “inactive” each time. For the same compound, the Potency in experiment [4] is 18.6 µM (active); in experiment [6], 2.63 µM (active); in experiment [8], 23.5 µM (active).
For `CC1CCC(C(=O)N(c2cc(C#CC(C)(C)C)sc2C(=O)O)C2CCC(O)CC2)CC1` (centres undefined), in experiment [1], the activation is -32.4% and -8.93%. Moreover, the Potency entry in experiment [2], in experiment [3] and in experiment [8] was “inactive” throughout. The Potency in experiment [4] is 20.9 µM (active).
Turning to `CC(C)(N)c1ccc(-c2nc3ccccc3nc2-c2ccccc2)cc1`, the activation in experiment [1] was 25%. Further, the Potency result in experiment [2] and in [3] was “inactive” each time. Also, the Potency was 16.6 µM (active) in experiment [6] and 20.9 µM (active) in experiment [7].
With `COc1ccc2c(c1)CC[C@@H](CN(C)CC(=O)O)[C@H]2c1ccccc1`, the activation in experiment [1] was -11.9%. In addition, the Potency entry in experiment [2], in experiment [3], in [5], in experiment [7] and in experiment [8] was “inactive” each time.
For the compound `CC(C)[C@](O)(c1ccc2cc(OC(F)F)c(OC(F)F)cc2c1)c1cn[nH]n1`, the activation in experiment [1] was 12.3%. The Potency entry in experiment [2], in experiment [3] and in [5] was “inactive” each time. For the same compound, the Potency in [6] is 18.6 µM (active).
With `NC(=O)c1ccc2nc(-c3ccc(Oc4ccc(Cl)cc4)cc3)[nH]c2c1`, in experiment [1], the activation was -21.2% and -4.33%. In addition, the Potency entry in experiment [2], in experiment [3], in experiment [5], in experiment [7] and in experiment [8] was “inactive” in each case. Further, in experiment [6], the Potency is 16.6 µM (active).
As to `COc1cc2c(Oc3ccc4[nH]c(C)cc4c3F)ncnc2cc1OCCCN1CCCC1`, the Potency in [1] was 24.3 µM (active) and 23.9 µM (active); in experiment [4] it was 18.6 µM (active); in experiment [6], 11.8 µM (active); in experiment [5], 16.6 µM (active); in experiment [7], 20.9 µM (active); in [8] it was 10.5 µM (active). The Potency entry in experiment [2] and in [3] was “inactive” throughout.
`Cc1cc(SCc2sc(-c3ccc(C(F)(F)F)cc3)nc2C)ccc1OCC(=O)O`: the activation in experiment [1] was -4.33%. Further, the Potency entry in [2], in experiment [3], in [4], in experiment [5], in [7] and in experiment [8] was “inactive” in each case.
Turning to `COc1ccc2cc(-c3nc(-c4ccc(S(C)=O)cc4)[nH]c3-c3ccncc3)ccc2c1` (centres undefined), the activation in experiment [1] was -7.86% and 8.04%. Also, the Potency result in [2], in [3] and in [5] was “inactive” in each case.
`Cc1cc(C(=O)Nc2cc(Oc3ccc4nc(NC(=O)C5CC5)cn4n3)ccc2C)n(C)n1`: the Potency in [1] was 16.9 µM (active); in experiment [4], 14.8 µM (active); in [6], 1.32 µM (active); in experiment [7], 6.61 µM (active); in experiment [8], 9.34 µM (active). For the same compound, the Potency result in experiment [2] and in experiment [3] was “inactive” throughout.
`CCCCC(F)(F)[C@@]1(O)CC[C@H]2[C@H](CC(=O)[C@@H]2CCCCCCC(=O)O)O1`: in experiment [1], the activation was -19.7%. In addition, the Potency result in [2], in experiment [3], in [6], in [5], in experiment [7] and in experiment [8] was “inactive” each time. Further, in [4], the Potency is 0.235 µM (active).
As for `CC(O)c1cc(C(=O)N[C@@H](C)Cn2ccc(-c3ccc(C#N)c(Cl)c3)n2)n[nH]1` (some centres undefined), the activation in experiment [1] is 1%. In addition, the Potency entry in experiment [2], in [3], in experiment [4], in [5] and in experiment [8] was “inactive” throughout. Also, in experiment [7], the Potency is 16.6 µM (active).
In the case of `Cc1ccccc1-n1nc(-c2c(-c3ccc(F)cc3)nn3c2NC[C@@H](CO)C3)ccc1=O`, in [1], the activation is 2.68%. In addition, the Potency entry in experiment [2], in experiment [3], in [4], in experiment [6], in experiment [7] and in experiment [8] was “inactive” in each case.
For the compound `CC(C)(O)CNc1nc(Nc2ccnc(C(F)(F)F)c2)nc(-c2cccc(C(F)(F)F)n2)n1`, in [1], the activation is -5% and -21.6%. The Potency entry in experiment [2], in experiment [3] and in experiment [5] was “inactive” in each case. For the same compound, the Potency in [4] was 20.9 µM (active).
For `CC1(C)CN(C(=O)c2ccc(-c3cccc4nc(NC(=O)C5CC5)nn34)cc2)C1`, in experiment [1], the activation was 5%. Also, the Potency result in experiment [2], in [3] and in experiment [8] was “inactive” in each case. Moreover, the Potency in experiment [6] was 18.6 µM (active).
Regarding `COCCOc1ccc2c(c1)ncn2-c1ccc2cccc(N3CCC(N)CC3)c2n1`, the Potency in experiment [1] is 16.9 µM (active); in experiment [4] it was 0.0186 µM (active); in experiment [6] it was 7.42 µM (active); in [5] it was 5.25 µM (active); in [7], 2.09 µM (active); in experiment [8] it was 2.35 µM (active). Also, the Potency result in experiment [2] and in [3] was “inactive” each time.
With `COc1c(Cl)cc2c([nH]c3cnccc32)c1NC(=O)c1cccnc1C`, the activation in [1] was 16.3%. The Potency result in [2] and in experiment [3] was “inactive” in each case. For the same compound, the Potency in [7] was 20.9 µM (active); in experiment [8], 23.5 µM (active).
As for `C=C1CCC2C(C)(COC(C)=O)CCCC2(C)C1CCC(C)CC(=O)O` (centres undefined), the activation in [1] is -12.2%. Besides, the Potency entry in experiment [9] and in [3] was “inactive” throughout.
